This is an account of results in PubChem BioAssay (NCATS).

“And” between values parts separate entries of the source, which are not always exact repeats. Equal entries are not always repeated. Records with an inconclusive call do not appear. The source made the active and inactive calls. Calls come from the whole dose curve; as a rule, active = well fitted curve in the direction sought with a large enough effect; inconclusive = small, poorly fitted or top-dose-only effect, or another doubt; inactive = no such curve, though single readings can be large; an effect the other way counts as inactive or inconclusive.
Potency is the fitted concentration of half-maximal effect.

The nature of the first test: Viability qHTS for spleen associated tyrosine kinase inhibitor (SYKi) drug resistant MV4-11 cells (AID 1963824). Note: nearly all actives have a fitted effect of over 35% in size. To be noted: SYKi-resistant MV4-11 viability, CellTiter-Glo, 72 h; series mostly up to 45 µM. The method in brief:
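CellTiter-Glo luminescence, read 10 min after reagent addition, reports viability after a 72 hr compound exposure. Cells are an MV4-11 line made resistant to SYK inhibition, seeded at 500 per well onto compound-containing plates.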
For orientation: In qHTS, concentration-response curves come from the screen itself.
On to `CNC(=O)c1c(F)cccc1Nc1nc(Nc2cc3c(cc2OC)CCN3C(=O)CN(C)C)nc2[nH]ccc12`, for which the Potency was 2.91 µM (active) and 4.68 µM (active).

Consider `COc1cc2ncnc(Nc3cccc(Cl)c3)c2cc1OC`, for which the Potency is 4.17 µM (active) and 6.51 µM (active).

Regarding `CN(C)c1ccc2cc(C(=O)N[C@@H](CCCN=C(N)CCl)C(=O)NCc3ccccc3)ccc2c1`, the Potency was 4.68 µM (active).

With `CC[C@@]1(O)C[C@H](O[C@H]2C[C@H](N(C)C)[C@H](O[C@H]3C[C@H](O)[C@H](O[C@H]4CCC(=O)[C@H](C)O4)[C@H](C)O3)[C@H](C)O2)c2c(cc3c(c2O)C(=O)c2c(O)cccc2C3=O)[C@@H]1C(=O)OC`, the Potency is 1.32 µM (active).

Take `O=C(Nc1cccnc1)N1CCC(Cc2cccc(Oc3ccc(C(F)(F)F)cn3)c2)CC1`: the Potency is 4.61 µM (active) and 3.72 µM (active).

As to `CC(C)C[C@H](NC(=O)CNC(=O)c1cc(Cl)ccc1Cl)B(O)O`, the Potency is 0.0934 µM (active).

As to `Cc1nc(N)sc1-c1ccnc(Nc2ccc(N3CCOCC3)cc2)n1`, the Potency is 0.164 µM (active).

For the compound `CNCCCC12CCC(c3ccccc31)c1ccccc12`, the Potency was 18.4 µM (active).

A further test is described as follows: Quantitative highthroughput screen to assess conditional lethalithy of NOMO1 cells grown in RPMI1640 with dialyzed fetal bovine serum (RPMI+ds) (AID 1963877). Note: nearly all actives have a fitted effect of over 30% in size. The following applies: NOMO1 in RPMI+dialyzed FBS viability, ATP luminescence, 48 h; series mostly up to 45.8 µM. The procedure, abridged: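 Each medium arm—HPLM with 10% dialyzed FBS, or RPMI1640 with 5 mM glucose and 10% untreated or dialyzed FBS—was screened against an 11-point, 3-fold compound titration for 48 h at 37 °C, with CellTiter-Glo luminescence as endpoint.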
`Nc1nc(=S)c2[nH]cnc2[nH]1`: the Potency is 7.43 µM (active).

For the compound `NCCCC(O)(P(=O)(O)O)P(=O)(O)O`, the Potency was 16.6 µM (active).

Take `Cn1cc(C2=C(c3c4n(c5ccccc35)CCC(CN)C4)C(=O)NC2=O)c2ccccc21` (stereo not drawn): the Potency was 18.7 µM (active).

With `CCC(C(=O)O)C1CCC(C)C(C(C)C(O)C(C)C(=O)C(CC)C2OC3(C=CC(O)[C@@]4(CC[C@](C)(C5CC[C@@](O)(CC)C(C)O5)O4)O3)C(C)CC2C)O1` (stereo partly drawn), the Potency is 1.18 µM (active).

As for `CC1(C)CCC(CN2CCN(c3ccc(C(=O)NS(=O)(=O)c4ccc(NCC5CCOCC5)c([N+](=O)[O-])c4)c(Oc4cnc5[nH]ccc5c4)c3)CC2)=C(c2ccc(Cl)cc2)C1`, the Potency was 0.105 µM (active).

`CNC(=O)c1cc(Oc2ccc(NC(=O)Nc3ccc(Cl)c(C(F)(F)F)c3)cc2)ccn1`: the Potency was 18.7 µM (active).

On to `CC(C)c1cc(C(=O)N2Cc3ccc(CN4CCN(C)CC4)cc3C2)c(O)cc1O`, for which the Potency is 0.662 µM (active).

Take `Cn1c(Nc2ccc(C(F)(F)F)cc2)nc2cc(Oc3ccnc(-c4ncc(C(F)(F)F)[nH]4)c3)ccc21`: the Potency was 23.5 µM (active).

Take `COc1cc(OC2CCN(C)CC2)ccc1Nc1ncc2c(n1)n(C1CCCC1)c(=O)n2C`: the Potency is 18.7 µM (active).

`COc1cc2c(N3CCN(C(=O)Nc4ccc(OC(C)C)cc4)CC3)ncnc2cc1OCCCN1CCCCC1`: the Potency is 8.33 µM (active).

In the case of `CS(=O)(=O)c1cccc(CNc2nc(Nc3ccc4c(c3)CCC(=O)N4)ncc2C(F)(F)F)c1`, the Potency is 18.7 µM (active).

Take `C[C@@H](N)c1ccc(C(=O)Nc2ccnc3[nH]ccc23)cc1`: the Potency is 18.7 µM (active).

Turning to `C1CCC(C(CC2CCCCN2)C2CCCCC2)CC1` (stereo not drawn), the Potency is 23.5 µM (active).

`Nc1nc(Nc2ccc(S(N)(=O)=O)cc2)nn1C(=O)c1c(F)cccc1F`: the Potency is 16.6 µM (active).

On to `CC(C)C[C@H](NC(=O)CNC(=O)c1cc(Cl)ccc1Cl)B(O)O`, for which the Potency is 0.418 µM (active).
